{
  "source": "the OligoGym collection",
  "data": [
    {"molecular_target": "ATP6V0A4", "test": "pooled miR-30 sensor sort-seq; sequence = guide strand", "details": "shRNA", "values": [
      {"sequence": "ATAGGCATCAACAATATTCTGG", "sensor-assay potency score (higher = more potent)": -0.65},
      {"sequence": "TTCCTGTAACTCTCCTTCCAGT", "sensor-assay potency score (higher = more potent)": -0.817},
      {"sequence": "ATCTTCTTGATTTTCTGCCTGA", "sensor-assay potency score (higher = more potent)": -0.439},
      {"sequence": "TTTCGTCACAGGATCCTCCAGA", "sensor-assay potency score (higher = more potent)": 0.303},
      {"sequence": "TTTTTCTAGAACAGTCTCCAGG", "sensor-assay potency score (higher = more potent)": -0.591},
      {"sequence": "TCTTTGAACTGAACCAATCCGA", "sensor-assay potency score (higher = more potent)": 0.235},
      {"sequence": "TAGTTAAACAGAAACATGTTGA", "sensor-assay potency score (higher = more potent)": -0.563},
      {"sequence": "TTCTAGAACAGTCTCCAGGGTA", "sensor-assay potency score (higher = more potent)": -0.117},
      {"sequence": "TTCTGCACCTTGATGAGCCAGG", "sensor-assay potency score (higher = more potent)": -0.64},
      {"sequence": "TTGTGACAAACACATCTCCTCG", "sensor-assay potency score (higher = more potent)": -1.11}
    ]},
    {"molecular_target": "ATP7B", "test": "pooled miR-30 sensor sort-seq; sequence = guide strand", "details": "shRNA", "values": [
      {"sequence": "TATAGCACTTGAGCTGCAGGGA", "sensor-assay potency score (higher = more potent)": -0.435},
      {"sequence": "TGTCTGTCCTTTCATCTCGTGG", "sensor-assay potency score (higher = more potent)": -1.22},
      {"sequence": "TTTGTTGATGCCAACCTGGGTG", "sensor-assay potency score (higher = more potent)": -0.00244},
      {"sequence": "TGACTGGACATATCCAGGGAGC", "sensor-assay potency score (higher = more potent)": -1.47},
      {"sequence": "TAGAGTCCAAGACAAAGCCCAT", "sensor-assay potency score (higher = more potent)": -1.12},
      {"sequence": "TTATCTTGTGCGCCATCTCCAG", "sensor-assay potency score (higher = more potent)": -0.947},
      {"sequence": "AAACATCACAGTCTTTATCTTG", "sensor-assay potency score (higher = more potent)": -0.586},
      {"sequence": "AATGCTAGCCACCACATCCAGC", "sensor-assay potency score (higher = more potent)": -0.992},
      {"sequence": "TTCAGGAGCAGAGACCACTTGT", "sensor-assay potency score (higher = more potent)": -0.382},
      {"sequence": "ATAGCGTCACTGACATCGCTAG", "sensor-assay potency score (higher = more potent)": -0.788},
      {"sequence": "TTGTCAAACATCACAGTCTTTA", "sensor-assay potency score (higher = more potent)": -0.992},
      {"sequence": "TATCTTGTGCGCCATCTCCAGG", "sensor-assay potency score (higher = more potent)": -1.02},
      {"sequence": "TAGCTCTGGCTGTCTTCCGGTT", "sensor-assay potency score (higher = more potent)": -1.3},
      {"sequence": "TCATCGTCTGCTGCAGCGCTGT", "sensor-assay potency score (higher = more potent)": -1.45},
      {"sequence": "TTGACATCTGAGCCTCTTCCAC", "sensor-assay potency score (higher = more potent)": -1.39},
      {"sequence": "TTGGGGTTCTTTGACATCTGAG", "sensor-assay potency score (higher = more potent)": -0.597},
      {"sequence": "TTTCATCTCGTGGTCTGTCATA", "sensor-assay potency score (higher = more potent)": -1.47},
      {"sequence": "TGACTCGCCTCTCACCTTCTAC", "sensor-assay potency score (higher = more potent)": -1.09},
      {"sequence": "TAGCACTTGAGCTGCAGGGATG", "sensor-assay potency score (higher = more potent)": -1.64},
      {"sequence": "AACATCACAGTCTTTATCTTGT", "sensor-assay potency score (higher = more potent)": -0.258},
      {"sequence": "TCTCGTGGTCTGTCATAGCGTC", "sensor-assay potency score (higher = more potent)": -0.487},
      {"sequence": "TGTCCTGCTCAGCTTGTGGTGA", "sensor-assay potency score (higher = more potent)": -0.618},
      {"sequence": "TTCCTCTTTACAGTATTTGGTG", "sensor-assay potency score (higher = more potent)": -0.123},
      {"sequence": "TTTTTGGTCCTGATGAAACTGT", "sensor-assay potency score (higher = more potent)": -0.518}
    ]},
    {"molecular_target": "ATP8A2", "test": "pooled miR-30 sensor sort-seq; sequence = guide strand", "details": "shRNA", "values": [
      {"sequence": "TTGTCTCCTGTCAACACCCATA", "sensor-assay potency score (higher = more potent)": -1.33},
      {"sequence": "TTAAAGTTCATGATATTGCATG", "sensor-assay potency score (higher = more potent)": -0.75},
      {"sequence": "TTTGTCTCCTGTCAACACCCAT", "sensor-assay potency score (higher = more potent)": -1.17},
      {"sequence": "TTGAGTATACTTCACAACCTCA", "sensor-assay potency score (higher = more potent)": -0.741},
      {"sequence": "TTGTATAAGATGATGAACGTCA", "sensor-assay potency score (higher = more potent)": "2.4e-06"},
      {"sequence": "TTGTGTTGAAGCCTTCGCCATT", "sensor-assay potency score (higher = more potent)": -1.44}
    ]}
  ]
}
